Screens: PubChem, several laboratories
KKLEB tox = cytotoxicity in KKLEB CF airway cells, primary screen, cytotoxicity control for CF NF-kB inhibitor project, cell-based, uHTS, fluorescence assay plates. KKLEB CF airway cells viability, ATPlite luminescence, overnight; active compounds read low; cells stimulated with P. aeruginosa culture filtrate. activity change (cytotoxicity), % at 5 µM. 360,000 compounds, 0.36% hits. AID 602141, 2011;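 active = corrected activity change at or below -50% at 5 µM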
Peg3 promoter = Peg3 promoter-driven luciferase inhibitors, primary screen, cell-based, HeLa, luciferase luminescence | HeLa PEG-Prom luciferase reporter, overnight | inhibition, % at 20 µM | 360,000 compounds, 1.7% hits | AID 588405, 2011;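 active = inhibition of at least 50% at 20 µM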
CF NFkB inh = inhibitors of PAF-induced NF-kB signaling, primary screen, cell-based, GFP fluorescence, uHTS | KKLEB NF-kB-GFP reporter, GFP fluorescence overnight | inhibition, % at 5 µM | 360,000 compounds, 0.86% hits | AID 588850, 2011;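 active = at least 50% inhibition at 5 µM, scaled per plate between neutral and stimulator controls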;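 also: PAF is a Pseudomonas aeruginosa culture filtrate used as stimulus; plate controls were PAF-stimulated DMSO wells for no effect and unstimulated DMSO wells for full effect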
Shn3 3UTR inh = reduction of Shn3 3'UTR firefly luciferase signal, primary screen, Schnurri-3 inhibitor project, cell-based, Clone20 osteoblasts, set 2. Clone20 osteoblast Shn3 3'UTR firefly luciferase, 24 h. inhibition, % at 12.5 µM. 360,000 compounds, 0.52% hits;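 active = mean inhibition of at least 75% with every replicate also reaching 75%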;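 also: 0% = median of neutral control wells and 100% = pilot-screen positive control compound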
TRPM1 prom inh = inhibitors of MITF-dependent TRPM1 promoter reporter, primary screen, cell-based, SK-MEL-5, single point, luciferase. SK-MEL-5 TRPM1 promoter luciferase, 24 h. inhibition, % at 12.5 µM. 330,000 compounds, 0.83% hits;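 active = mean inhibition across replicates of 60% or more, whatever share of single replicates reaches that level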
HIF-2a block = HIF-2a reporter inhibitors, primary screen, luminescence, 786-0 RCC cells; 360,000 compounds, 0.72% hits; inhibition, % at 18.8 µM; AID 624352, 2012; 786-0 RCC cells HIF-2a reporter, luciferase luminescence, overnight;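 active = inhibition of the luminescence signal of 40% or more relative to plate controls, in a single-dose primary screen at 18.75 µM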
* = called active by the depositor; / = no result given; ! = not active in a repeat. In the library only some 2.8% were active in any assay of this set; here they are far more common.

SMILES	KKLEB tox	Peg3 promoter	CF NFkB inh	Shn3 3UTR inh	TRPM1 prom inh	HIF-2a block
Cc1cc2c(cc1S(=O)(=O)Nc1ccc(OC(F)(F)F)cc1)OCC(=O)N2	-7	10	-1	31	6	22
C/C(=N\Nc1c([N+](=O)[O-])c(C)nn1C)c1ccc(F)cc1F	-7	-3	-15	-21	-24	-15
CN(C)c1ccc(C(=O)n2nnc3ccccc32)cc1	-36	-20	69*	8	-4	-42
NC(CO)c1csc(NC(=O)Nc2cccc(Cl)c2)n1 (stereo not drawn)	4	-3	-5	-11	/	-17
CCOc1ccc(OCCC(=O)OCC(=O)N2CCN(S(=O)(=O)c3ccc(Cl)cc3)CC2)cc1	-13	30	84*	7	38	30
CC1CCN(CCCn2c(=S)[nH]c3ccc(N4CCOCC4)cc3c2=O)CC1	-67*	4	8	-8	8	13
CCCCN=C1NN=C(c2ccc3c(c2)OCCO3)CS1	-1	-95	-2	-9	16	-59
CC(Nc1cc(C)cc(C)c1)=[N+](C)CCNS(=O)(=O)c1ccc(Cl)cc1	15	-12	-11	-8	-5	17
Cc1cc(/C=C2\Cc3ccccc3C2=O)c(C)n1-c1ccccc1	-35	49	-15	47	44	44*
CC1CCCN(CCCNC(=O)c2ccc3c(c2)N(Cc2cccc(Cl)c2)C(=O)c2ccccc2S3=O)C1 (stereo not drawn)	0	57*	2	-11	/	8
CC(=O)Nc1nc(C)c(-c2csc(Nc3ccccn3)n2)s1	-21	-180	56*!	-42	-13	-210
COc1ccc(C(=O)/C=C/c2ccc(OC)c(Cn3nnc4ccccc43)c2)cc1	-34	52*	18	-4	24	36
CC1CCN(CCC(=O)NN)CC1	-16	2	27	-13	-2	20
COc1ccc(-c2ccc(-c3cc(=O)oc4cc(OC)c(OC)c(OC)c34)cc2)cc1	3	-21	8	8	-28	-22
Cc1nc(N2CCN(C(=O)c3ccco3)CC2)c2c3c(sc2n1)CC(C)CC3 (stereo not drawn)	-8	6	-4	92*	6	-2
CN1/C(=C\C=N\NC(=O)c2ccc(O)cc2)C(C)(C)c2ccccc21	-9	8	-5	88*	8	23
CC(C)(C)c1ccc(C(=O)NNC(=O)CNC(=O)c2cccs2)cc1	-22	-50	-9	-24	-22	-64
CCN1/C(=C/C=C/c2sc3ccccc3[n+]2CC)Sc2ccccc21	-17	78*	32	95*	99*	-33
Cc1ccc(C(=O)CSc2nnc3ccccn23)c(C)c1	15	-108	5	-25	-11	-88
O=C(Nc1cc(S(=O)(=O)N2CCOCC2)ccc1N1CCCC1)c1ccc2c(c1)S(=O)(=O)c1ccccc1C2=O	-3	10	-1	30	16	20
CCC(CO)NS(=O)(=O)c1cc(-c2nn(C)c(=O)c3ccccc23)ccc1C (stereo not drawn)	-11	17	-6	6	10	12
COCCN(C(=O)Nc1ccc(OC)cc1)c1nc2ccccc2s1	-11	-9	20	-12	-1	-92
NS(=O)(=O)c1ccc(NC(=O)COC(=O)c2cnccn2)cc1	-4	-7	-2	7	1	18
CCOC(=O)/C=C/C(=O)Nc1ccc(S(=O)(=O)N(C)c2ccccc2)cc1	-30	59*	15	74	6	19
CC(C)(C)c1ccc(-n2nc(C#N)c(Cl)cc2=O)cc1	-101*	104*	91*	98*	98*	92*
SMILES	KKLEB tox	Peg3 promoter	CF NFkB inh	Shn3 3UTR inh	TRPM1 prom inh	HIF-2a block
COc1cc(C2CC(=O)Nc3ccccc3S2)cc(OC)c1OC (stereo not drawn)	-5	51*	-14	16	8	11
N#Cc1ccc(C(=O)CSc2n[nH]c(=O)n2-c2cccnc2)cc1	-7	13	-18	16	/	21
CC(C)[C@H](NC(=O)c1c(F)cccc1F)C(=O)OCC(=O)NNC(=O)c1ccccc1	0	-2	-11	3	/	1
COc1cc2nc(C3CCC3)nc(N3CCN(c4ccccc4OC)CC3)c2cc1OC	-16	35	24	8	9	11
Cc1ccc2c(C)nc(Nc3nc(CSc4nnnn4-c4ccccc4)cc(=O)[nH]3)nc2c1	6	53*	10	-18	29	18
COc1ccc(O[C@@H]2O[C@H](COC(C)=O)[C@@H](OC(C)=O)[C@H](OC(C)=O)[C@H]2NC(C)=O)cc1	-1	79*	2	26	2	11
COC(=O)C(Sc1ccc(Cl)cc1)C1SC(=S)N(Cc2ccccc2)C1=O (stereo not drawn)	-11	10	58*	39	/	-6
CSc1ncccc1C(=O)OCc1cccc([N+](=O)[O-])c1	-1	-11	-5	-7	2	1
CN(C)c1nc(N)nc(-c2cccnc2)n1	15	2	-3	-4	-4	-5
CC(=O)OCC(=O)C1(O)CCC2C3CCC4=CC(=O)C=CC4(C)C3(F)C(O)CC21C (stereo not drawn)	18	-12	73*	-16	-10	17
Cc1ccccc1C(=O)N1CCN(c2ccc([N+](=O)[O-])c(NCc3cccnc3)c2)CC1	9	46	-18	26	-3	19
COc1cc2c(-c3ccccc3O)nc3c(c(C)nn3-c3ccccc3)c2cc1OC	12	57*	-11	13	1	14
COc1cccc(CNCCNC(=O)c2nonc2N)c1	-6	-4	0	-5	3	5
Cc1c(C(=O)N2CCN(Cc3ccc4c(c3)OCO4)CC2)sc2ncnc(N3CCN(c4ccccc4)CC3)c12	9	58*	-24	47	15	-3
Cn1c(=O)c2sccc2n2c(CCCC(=O)NCc3ccco3)nnc12	4	8	-2	19	5	16
COc1cc(C(C)=O)ccc1OCC(=O)Nc1ccc(C)c(S(=O)(=O)N2CCCCCC2)c1	4	55*	11	81	33	29
Cc1ccccc1-n1c(SCC(=O)N/N=C/c2c(C)nn(-c3ccccc3)c2C)nc2ccccc2c1=O	19	54*	-9	18	9	15
Oc1ccc(C[C@@H](CN2CCCC2CN2C(=S)NC[C@@H]2Cc2ccccc2)N2C[C@H](Cc3ccccc3)N(CC3CCCCC3)C2=S)cc1 (stereo partly drawn)	/	/	/	/	/	2
COCCCNCCOc1ccc(C(C)(C)c2ccccc2)cc1	-14	25	4	-8	-9	9
